What all share (assay type): functional
Holding throughout (set-up): scale not given: direction of the effect not stated beside the values
Holding throughout (conditions): 30 µM

The target in assay [1] is T1, Aspartate--tRNA(Asp/Asn) ligase (Mycobacterium tuberculosis (strain ATCC 25618 / H37Rv)) (UniProt P9WFW3). Also: in the data most compounds retested in dose-response had high values.
T1 sequence (whole entry): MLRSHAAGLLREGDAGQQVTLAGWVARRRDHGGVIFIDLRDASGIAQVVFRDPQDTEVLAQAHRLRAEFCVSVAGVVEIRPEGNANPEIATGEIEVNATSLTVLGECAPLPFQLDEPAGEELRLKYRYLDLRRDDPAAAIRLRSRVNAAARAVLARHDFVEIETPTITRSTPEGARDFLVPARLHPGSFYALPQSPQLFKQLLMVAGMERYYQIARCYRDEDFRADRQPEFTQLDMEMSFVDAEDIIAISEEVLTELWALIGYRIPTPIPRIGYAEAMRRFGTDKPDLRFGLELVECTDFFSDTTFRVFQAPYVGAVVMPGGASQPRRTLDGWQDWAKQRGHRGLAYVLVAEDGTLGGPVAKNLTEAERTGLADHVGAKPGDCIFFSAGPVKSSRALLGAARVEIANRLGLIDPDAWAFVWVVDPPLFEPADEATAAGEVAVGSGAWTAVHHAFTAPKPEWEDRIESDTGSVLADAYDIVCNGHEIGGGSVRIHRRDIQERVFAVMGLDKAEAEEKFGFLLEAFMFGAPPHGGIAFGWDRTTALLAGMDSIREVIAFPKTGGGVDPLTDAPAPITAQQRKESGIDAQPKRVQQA
Briefly: Assay for Asp RNA synthetase-1 from Mycobacterium tuberculosis.

The target of assay [2] is Shiga toxin 2 (Escherichia coli O157:H7) (UniProt P09385+P09386). Briefly: E. coli 0.157:H7 Shiga Toxin SOP - stx2 screening assay.
The target of assay [3] is AMP-activated protein kinase, AMPK (Homo sapiens) (UniProt P54646+O43741+P54619+Q9UGJ0+Q9Y478+Q13131+Q9UGI9). The assay is described as follows: AMP-dependent Kinase enzyme assay. An in vitro enzyme assay that detects ADP turnover that is directly proportional to AMPK activity. This uses naive AMPK that is activated during the assay with MK-8722.

As to `N#Cc1ccc(N2CCN(C(=O)c3cc(C4CC4)[nH]n3)CC2)c(F)c1`, the Percent Effect was -6.09% in assay [1] and -10.4% in assay [2]. The matching figures for `CC(C(=O)Nc1ncccn1)N1CCCN(c2nccs2)CC1` (stereo not given): 0.767% and -54.2%. Taken in the same sequence, the figures for `Cc1ccc(Cl)cc1N1CCC(CNC(=O)CC(F)(F)F)C1` (stereo not given) were -1.19% and -45.5%. `Cc1cccc(CC(=O)N2CCCC(N(C)CCCN(C)C)C2)c1` (stereo not given): the Percent Effect in assay [3] is 6.04%. Consider `O=C(CCc1cscn1)NS(=O)(=O)c1ccc2ccccc2c1`, for which the Percent Effect in assay [1] was -3.43%; in assay [2], 11.4%. Consider `CC(C)c1cc(N2CCCC3(CCN(C)C3)C2)ncn1` (stereo not given), for which the Percent Effect in assay [3] is 1.53%. Still for that read-out and setting: in the case of `COc1ccc(NC(=O)CCN2CC=C(c3cnn(C)c3)CC2)c(C)c1` it was 6.63%.

As to `Cc1nc(NCCc2ccc(Cl)cc2)cc(C(=O)N2CCCCC2)n1`, the results for the Percent Effect in assay [1] and in assay [2] were 12.4% and -69.6%, respectively. Turning to `O=C(N1CCCC1)N1C[C@H]2CC[C@@H]1CN(Cc1ccncc1)C2`, the Percent Effect in assay [3] was 2.18%. Same read-out and setting: then `CNC(=O)[C@@H]1CN(Cc2ccccc2)C[C@H]1C(=O)c1ccc(F)cc1`, with 12%.

With `c1cnc(-c2nc(CN3CCOC(Cn4cncn4)C3)cs2)nc1` (stereo not given), the results for the Percent Effect in assay [1] and in assay [2] were 9.26% and 18.3%, respectively. Consider `Cc1nc(C(=O)N[C@H]2COC[C@@H]2N2CCCCC2)cs1`, for which, in assay [3], the Percent Effect came to 4.08%. On the same count and under the same terms, in the case of `Cc1nn(C)c2nc(N3CCCCC3c3cccnc3)sc12` (stereo not given) it was -3.14%. For `Cn1ccnc1CN1CCC2(CC1)CC(Oc1cccnc1)C2`, the Percent Effect in assay [1] was 0.874%; in assay [2], -18.2%.

In the case of `COCC1CN(Cc2ccc(C)o2)Cc2nnn(CC3CC3)c21` (stereo not given), the results for the Percent Effect in assay [1] and in assay [2] were -0.416% and -35.9%, respectively. Taken in the same sequence, the figures for `CCc1cnc(CN(C)C2CCN(CCc3ccccn3)C2)o1` (stereo not given) were 0.0557% and -7.08%. Regarding `Cn1nnc2cc(C(=O)N3CCCC3Cc3ccccc3)ccc21` (stereo not given), the Percent Effect was 2.04% in assay [1] and -54.6% in assay [2]. The matching figures for `O=C(NCCN1CCCCC1)c1nc2ccccc2c(=O)[nH]1`: -1.02% and -53.5%. The matching figures for `COC(=O)Cn1c(=O)nc2n1C(=O)N(c1ccc(Cl)cc1)C2`: 1.73% and -16.1%. Taken in the same sequence, the figures for `COc1ccc(-c2ccnc3c2C(=O)CCC3)cc1` were -5.43% and -32.1%. Regarding `CC(C)(C)c1nnc(CN2CCCC2c2noc(C3CC3)n2)o1` (stereo not given), the Percent Effect in assay [1] stood at 0.758%; in assay [2], 0.0549%.

As for `NC1(c2nc(C(F)(F)F)cc(=O)[nH]2)CCCC1`, in assay [3], the Percent Effect was -4.13%.

For `N#Cc1ccccc1C(=O)N1CCC2(CC(=O)NC2=O)C1` (stereo not given), the Percent Effect in assay [1] was -0.613%; in assay [2], -0.393%.

Consider `Cn1cc(-c2csc(CN3CCOCC3)n2)cn1`, for which the Percent Effect in assay [1] is -7.74%; in assay [2], 2.01%.

Regarding `CNc1nc2c(s1)C(c1c(F)cccc1Cl)CC(=O)N2` (stereo not given), the Percent Effect worked out at 61.3% in assay [1] and 3.13% in assay [2].

Regarding `Cn1cccc1C(=O)N1CCN(Cc2ccncc2)c2ncccc2C1`, the Percent Effect in assay [1] was 0.0582%; in assay [2], -10%. Consider `CC(=O)Nc1ccc(-c2ccccc2CCN)cc1`, for which, in assay [3], the Percent Effect was 3.13%.
